Experiment [1] in a line: Quantitative High-Throughput drug screen in 47 multiple myeloma cell lines against the NCATS MIPE library collection: Delta47_JCRB cell viability assay (AID 1918925; note: nearly all actives have a fitted effect of over 45% in size). In a few lines:
(§1)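 Relative luminescence from CellTiter-Glo served as the viability signal, referenced to DMSO-treated (100%) and cell-free medium (0%) controls. Treatment lasted 48 hours at 37C with 500 cells per well.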

A short description of experiment [2]: Quantitative High-Throughput drug screen in 47 multiple myeloma cell lines against the NCATS MIPE library collection: EJM_DSMZ cell viability assay (AID 1918926; note: nearly all actives have a fitted effect of over 30% in size). Summed up: as §1
Experiment [3] is described as follows: Quantitative High-Throughput drug screen in 47 multiple myeloma cell lines against the NCATS MIPE library collection: AMO1_DSMZ cell viability assay (AID 1918927; note: nearly all actives have a fitted effect of over 30% in size). In a few lines: as §1
Experiment [4] is described as follows: Quantitative High-Throughput drug screen in 47 multiple myeloma cell lines against the NCATS MIPE library collection: ARP1_JJKsccF8 cell viability assay (AID 1918928; note: nearly all actives have a fitted effect of over 40% in size). Summed up:
(§2)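 500 cells/well; MIPE 4.0 library pinned in; 48 h, 37 °C, 5% CO2; CellTiter-Glo ATP luminescence. Controls: DMSO = 100% viability, medium only = 0%.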

A short description of experiment [5]: Quantitative High-Throughput drug screen in 47 multiple myeloma cell lines against the NCATS MIPE library collection: Karpas620_DSMZ cell viability assay (AID 1918959). Note: nearly all actives have a fitted effect of over 30% in size. Summed up: (§3)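 We plated 500 myeloma cells per well, pinned in MIPE 4.0 compounds, and incubated for 48 hours at 37C. ATP was then quantified with CellTiter-Glo, with DMSO and media-only wells defining 100% and 0%.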

The nature of experiment [6]: Quantitative High-Throughput drug screen in 47 multiple myeloma cell lines against the NCATS MIPE library collection: KMM1_JCRB cell viability assay (AID 1918960). Note: nearly all actives have a fitted effect of over 30% in size. Summed up: as §2
A short description of experiment [7]: Quantitative High-Throughput drug screen in 47 multiple myeloma cell lines against the NCATS MIPE library collection: Karpas417_ECACC cell viability assay (AID 1918961). Particulars: Karpas417 myeloma viability, CellTiter-Glo ATP luminescence, 48 h; viability (% of DMSO): at 45.8 µM (top of the series). In a few lines:
(§4)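 Viability readout: CellTiter-Glo luminescence following 5 min room-temperature incubation with reagent. Prior exposure: 48 h, 37C, humidified 5% CO2, 500 cells per well.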
On the technique in general: Cellular ATP, detected with luciferase, serves as a proxy for viable cell number.

Experiment [8] can be described thus: Quantitative High-Throughput drug screen in 47 multiple myeloma cell lines against the NCATS MIPE library collection: KHM11_PLB cell viability assay (AID 1918962). Note: nearly all actives have a fitted effect of over 35% in size. Summed up:
as §3

Experiment [9] can be described thus: Quantitative High-Throughput drug screen in 47 multiple myeloma cell lines against the NCATS MIPE library collection: JIM3_ECACC cell viability assay (AID 1918963; note: nearly all actives have a fitted effect of over 35% in size). In a few lines: as §3
Experiment [10] is described as follows: Quantitative High-Throughput drug screen in 47 multiple myeloma cell lines against the NCATS MIPE library collection: JIM1_ECACC cell viability assay (AID 1918964). In a few lines:
as §1

The nature of experiment [11]: Quantitative High-Throughput drug screen in 47 multiple myeloma cell lines against the NCATS MIPE library collection: JJN3_DSMZ cell viability assay (AID 1918966; note: nearly all actives have a fitted effect of over 50% in size). Summed up:
as §1

Experiment [12] in a line: Quantitative High-Throughput drug screen in 47 multiple myeloma cell lines against the NCATS MIPE library collection: H1112_PLB cell viability assay (AID 1918967; note: nearly all actives have a fitted effect of over 30% in size). In a few lines:
as §1

Experiment [13] is described as follows: Quantitative High-Throughput drug screen in 47 multiple myeloma cell lines against the NCATS MIPE library collection: KMS27_JCRB cell viability assay (AID 1918970). Note: nearly all actives have a fitted effect of over 30% in size. Summed up:
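Each line is seeded at 500 cells per well and treated with library compounds for 48 hours under 37 °C, 5% CO2. CellTiter-Glo is then added for 5 min at room temperature before median relative luminescence is recorded.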

Experiment [14] can be described thus: Quantitative High-Throughput drug screen in 47 multiple myeloma cell lines against the NCATS MIPE library collection: KMS12BM_JCRB cell viability assay (AID 1918971). Note: nearly all actives have a fitted effect of over 35% in size. Summed up: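 CellTiter-Glo luminescence (ATP) after 48 h compound exposure, 37C/5% CO2; 500 cells/well; MIPE 4.0 approved/investigational drugs pinned in; DMSO = 100%, media only = 0% viability.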

Experiment [15] can be described thus: Quantitative High-Throughput drug screen in 47 multiple myeloma cell lines against the NCATS MIPE library collection: KMS12PE_JCRB cell viability assay (AID 1918972). Note: nearly all actives have a fitted effect of over 30% in size. In a few lines: as §4
The nature of experiment [16]: Quantitative High-Throughput drug screen in 47 multiple myeloma cell lines against the NCATS MIPE library collection: KMS20_JCRB cell viability assay (AID 1918973). Note: nearly all actives have a fitted effect of over 45% in size. Summed up:
as §1

Experiment [17] can be described thus: Quantitative High-Throughput drug screen in 47 multiple myeloma cell lines against the NCATS MIPE library collection: KMS21BM_JCRB cell viability assay (AID 1918974). Particulars: ATP luminescence, 48 h; viability: at 45.8 µM (top of the series) unless noted. In a few lines:
as §1

A short description of experiment [18]: Quantitative High-Throughput drug screen in 47 multiple myeloma cell lines against the NCATS MIPE library collection: INA6_PLB cell viability assay (AID 1918965; note: nearly all actives have a fitted effect of over 55% in size). In a few lines: as §4
Experiment [19] is described as follows: Quantitative High-Throughput drug screen in 47 multiple myeloma cell lines against the NCATS MIPE library collection: Karpas25_ECACC cell viability assay (AID 1918968; note: nearly all actives have a fitted effect of over 35% in size). In a few lines:
as §1

A short description of experiment [20]: Quantitative High-Throughput drug screen in 47 multiple myeloma cell lines against the NCATS MIPE library collection: ARD_JJKsccE7 cell viability assay (AID 1918929). Summed up:
as §1

Records with an inconclusive call do not appear. A number with no mark means an inactive call. The source made the active and inactive calls. Calls come from the whole dose curve; as a rule, active = well fitted curve in the direction sought with a large enough effect; inconclusive = small, poorly fitted or top-dose-only effect, or another doubt; inactive = no such curve, though single readings can be large; an effect the other way counts as inactive or inconclusive.
Potency is the fitted concentration of half-maximal effect.

`COc1cccc2nc(-c3cccs3)nc(NN3C(=O)C=C(C)C3=O)c12`: the Potency in experiment [1] was 74.3 nM (active); in [2], 296 nM (active); in [3], 93.5 nM (active); in experiment [4], 41.8 nM (active); in experiment [5] it was 743 nM (active); in [6] it was 118 nM (active). The Potency in [7] is 52.6 nM (active); in [8], 52.6 nM (active); in experiment [9], 148 nM (active); in experiment [10] it was 105 nM (active); in [11] it was 1180 nM (active); in [12], 1180 nM (active). Also, the Potency in experiment [13] was 235 nM (active); in experiment [14], 105 nM (active); in experiment [15], 118 nM (active); in [16] it was 59 nM (active); in experiment [17], 235 nM (active).
`Cn1cncc1[C@@](N)(c1ccc(Cl)cc1)c1ccc2c(c1)c(-c1cccc(Cl)c1)cc(=O)n2C`: the Potency in experiment [1] is 6620 nM (active); in [2], 14800 nM (active); in experiment [3], 7430 nM (active); in experiment [4], 469 nM (active); in [5], 5900 nM (active); in [6] it was 9350 nM (active). Besides, the Potency in experiment [9] is 16600 nM (active); in [10] it was 935 nM (active); in [18], 4690 nM (active); in experiment [11], 8330 nM (active); in experiment [19] it was 4180 nM (active); in [13], 7430 nM (active). The Potency was 14800 nM (active) in experiment [14], 3320 nM (active) in experiment [15], 11800 nM (active) in experiment [16] and 16600 nM (active) in experiment [17].
In the case of `CCn1nnc2c(N3CCOCC3)nc(-c3ccc(NC(=O)Nc4ccc(C(=O)N5CCN(C)CC5)cc4)cc3)nc21`, the Potency in [1] is 13.2 nM (active); in [2] it was 469 nM (active); in [3], 52.6 nM (active); in experiment [4], 66.2 nM (active); in [20], 37.2 nM (active); in experiment [8], 5.9 nM (active). Moreover, the Potency in experiment [18] was 5.3 nM (active); in [11] it was 18.7 nM (active); in [19], 8.3 nM (active); in experiment [14], 5.9 nM (active); in experiment [15], 46.9 nM (active); in experiment [16], 23.5 nM (active).
For the compound `CCN(CC)CCNC(=O)c1ccc2nc(-c3ccccc3)c(-c3ccc(CN4CCC(n5c(=O)[nH]c6ccccc65)CC4)cc3)nc2c1`, the Potency in experiment [1] was 662 nM (active); in experiment [2] it was 18700 nM (active); in [3] it was 1050 nM (active); in experiment [20], 2640 nM (active); in experiment [5] it was 935 nM (active); in [6], 1660 nM (active). Also, the Potency in experiment [7] is 1050 nM (active); in experiment [8], 332 nM (active); in experiment [9] it was 935 nM (active); in experiment [10], 833 nM (active); in experiment [18], 296 nM (active); in experiment [11], 20900 nM (active). Further, the Potency in [12] is 833 nM (active); in experiment [19] it was 332 nM (active); in experiment [13], 418 nM (active); in experiment [14], 16600 nM (active); in experiment [15] it was 833 nM (active); in experiment [16], 296 nM (active). In addition, the Potency in experiment [17] is 1180 nM (active).
On to `COc1cccc(-c2ccc(NC(=O)C3=C(C(=O)O)CCC3)c(F)c2)c1`, for which the Potency entry in experiment [1], in experiment [2], in experiment [5], in [8], in [12] and in experiment [19] was “inactive” throughout. The Potency in experiment [3] was 6620 nM (active); in [4] it was 16600 nM (active); in experiment [9], 23500 nM (active); in [18] it was 4690 nM (active); in [14] it was 20900 nM (active); in experiment [15], 2960 nM (active).
For `CCCNC(=O)Nc1ccc(Oc2ncnc3cc(OC)c(OC)cc23)cc1Cl`, the Potency entry in experiment [1], in [2], in experiment [3], in [4], in [5] and in experiment [9] was “inactive” in each case. Also, the Potency entry in experiment [10], in [18], in experiment [11], in [12], in [13] and in [15] was “inactive” throughout. Further, the Potency in experiment [14] was 18700 nM (active).
Consider `COCCn1c2c([n+](Cc3cnccn3)c1C)C(=O)c1ccccc1C2=O`, for which the Potency in experiment [1] was 16.6 nM (active); in [2], 7.4 nM (active); in [3], 52.6 nM (active); in experiment [4], 11.8 nM (active); in [8], 29.6 nM (active); in [9] it was 26.4 nM (active). For the same compound, the Potency in experiment [11] was 2.3 nM (active); in experiment [12], 52.6 nM (active); in experiment [14], 41.8 nM (active); in [16] it was 23.5 nM (active).
Take `CC(C)(C)c1cnc(CSc2cnc(NC(=O)C3CCNCC3)s2)o1`: the Potency was 264 nM (active) in [1]; 105 nM (active) in experiment [2]; 1480 nM (active) in experiment [3]; 209 nM (active) in [4]; 372 nM (active) in experiment [5]; 187 nM (active) in experiment [6]. Also, the Potency was 132 nM (active) in experiment [7]; 74.3 nM (active) in [8]; 235 nM (active) in experiment [9]; 74.3 nM (active) in [10]; 235 nM (active) in [18]; 83.3 nM (active) in experiment [11]. Besides, the Potency in [13] is 209 nM (active); in [14], 132 nM (active); in experiment [15], 526 nM (active); in experiment [17], 66.2 nM (active).
Turning to `O=C(O)c1ccc2c(c1)nc(Nc1cccc(Cl)c1)c1ccncc12`, the Potency in [1] was 4180 nM (active); in experiment [2], 9350 nM (active); in experiment [3], 5900 nM (active); in [4], 9350 nM (active); in [5], 4180 nM (active); in experiment [6], 4690 nM (active). In addition, the Potency in [7] was 935 nM (active); in [8], 5900 nM (active); in [18], 1660 nM (active); in experiment [11], 9350 nM (active); in experiment [12], 6620 nM (active); in [19] it was 2640 nM (active). The Potency is 1660 nM (active) in [13], 10500 nM (active) in experiment [14], 5260 nM (active) in experiment [15] and 3320 nM (active) in [17].
`O=C(Nc1ncc(-c2cc(C(F)F)nn2-c2c(Cl)cccc2Cl)s1)C1CC1`: the Potency was 332 nM (active) in experiment [1]; 209 nM (active) in experiment [2]; 235 nM (active) in experiment [3]; 418 nM (active) in experiment [4]; 264 nM (active) in experiment [6]; 935 nM (active) in experiment [8]. In addition, the Potency in experiment [9] is 264 nM (active); in [10] it was 166 nM (active); in experiment [18], 296 nM (active); in experiment [19], 662 nM (active); in experiment [13], 83.3 nM (active); in [14], 1050 nM (active). For the same compound, the Potency in [15] is 372 nM (active).

Source of the values: PubChem BioAssay (NCATS).
